# According to PubChem BioAssay AID1531 (NMMLSC, 2009):
# Out of some 290,000 compounds screened, about 3,300 (1.1%) were called active. Rule as the data show it: active = binding response below about 67% or above about 130%; inconclusive = no clear call, values can overlap the other calls; inactive = in between. The list comes from a sample in which actives are over-represented; it also holds similar structures and randomly drawn compounds.
# Target: Mitogen-activated protein kinase kinase kinase 2 (Homo sapiens) (UniProt Q9Y2U5)
# Assay: modulators of MEK5 binding to wildtype MEKK2, primary screen, biochemical, multiplex bead flow cytometry, Alexa488-MEK5 (AID 1531)
# Details: Alexa488-MEK5 binding to MEKK2 WT, at 10 µM, actives lie on both sides
row,Compound,binding response (% of control)
1,OCC1(CCOc2ccccc2)CCN(Cc2cn[nH]c2-c2ccccc2)CC1,94% (inactive)
2,CN=c1scc(-c2cc(OC)ccc2OC)n1/N=C/c1c(C)[nH]c2ccccc12,10% (active)
3,CCOC(=O)c1ccc(NC(=O)c2c(NCc3ccccc3)[nH]c(=O)[nH]c2=O)cc1,102% (inactive)
4,O=C(O)c1ccccc1-c1ccccc1C(=O)NCCc1ccccc1,100% (inactive)
5,O=C1N[C@H](Cc2ccccc2)C(=O)N[C@H]1Cc1cn(S(=O)(=O)c2ccccc2)c2ccccc12,102% (inactive)
6,Fc1ccccc1COc1cccc2cccnc12,110% (inactive)
7,CC(Sc1nnc(-c2ccccc2F)n1C1CC1)C(N)=O (configuration not stated),104% (inactive)
8,O=C(NCc1nnc(SCC(=O)N2CCCCCC2)o1)c1ccc(F)cc1,102% (inactive)
9,CC(NC(=O)C1CCCN(S(=O)(=O)c2ccc(-n3cnnn3)cc2)C1)c1ccc(F)cc1 (configuration not stated),108% (inactive)
10,CCCCOc1ccc(C(=O)NCc2ccncc2)cc1,111% (inactive)
11,Cc1cc2oc3ccc(NCCC4CCCN4C)cc3c(=O)c2cc1C (configuration not stated),135% (inactive)
12,CCOc1ccccc1NC(=O)NC1CCCCCCC1,98% (inactive)
13,CCCOc1ccc(C(=O)NCCc2ccccc2)cc1,94% (inactive)
14,FC(F)(F)c1cccc(Nc2ncnc3ccccc23)c1,103% (inactive)
15,O=C(CCl)NNc1nc(-c2ccccc2)c2cc(Cl)ccc2n1,102% (inactive)
16,COc1cc(OC)c(C(=O)NCc2ccc3c(c2)OCO3)cc1OC,102% (inactive)
17,COc1cccc(-c2cccc(NC(=O)C3CCN(C4CCC4)CC3)c2)c1,104% (inactive)
18,CCC1=Nc2cc(C(=O)NCCN3CCCC3)ccc2Sc2ccc(C)cc21,155% (active)
19,CC(C)CCn1cnc2c1c(=O)n(CC(=O)NC(N)=O)c(=O)n2Cc1ccccc1,99% (inactive)
20,COc1ccccc1N1CCN(CCCCOc2ccc(F)cc2)CC1,135% (active)
21,O=C(Nc1cccc(-c2cccc(Cl)c2)c1)C1CCN(C2CCC2)CC1,151% (active)
22,C#CCOCCOCCOCCNc1nc(N2CCN(C(=O)C(Cc3ccc(O)cc3)n3cc(C(N)CC(C)C)nn3)CC2)nc(N2CCN(C(=O)C(Cc3ccc(O)cc3)n3cc(C(N)C(C)CC)nn3)CC2)n1 (configuration not stated),147% (active)
23,CC(C)c1nc2cc(C(=O)NC(C)c3cnn(C)c3)ccc2o1 (configuration not stated),104% (inactive)

row,Compound,binding response (% of control)
1,COC(C[C@@H](O)C[C@@H](O)[C@H](C)OCc1ccccc1)OC,97% (inactive)
2,CNC(C)C#Cc1ccc2sc3cc(OC)c(OC)cc3c(=O)c2c1 (configuration not stated),136% (active)
3,O=C(NCC1CCN(Cc2ccccc2Cl)CC1)Nc1cccc(Cl)c1,110% (inactive)
4,CCCn1c(C)cc(/C=C(\C#N)C(=O)OCC(=O)Nc2cc(OC)c(OC)c(OC)c2)c1C,106% (inactive)
5,CC(=O)Nc1cccc(OCC(=O)/C=C2\N(C)c3ccccc3C2(C)C)c1,63% [inhibitor] (active)
6,COc1ccc(C=Nc2cccc3ncccc23)cc1,81% (inactive)
7,CCOC(=O)c1cccc(NC(=O)c2ccc(F)cc2F)c1,105% (inactive)
8,Cc1cc(OCC(=O)NCC(O)c2ccccc2)c2c(C)c(C)c(=O)oc2c1 (configuration not stated),100% (inactive)
9,CC(C)(C)c1ccccc1NC(=O)CN1C(=O)NC2(CCCC2)C1=O,100% (inactive)
10,CC(C)OCCCNC(=O)C1CC(=O)N(C2CCCCCCC2)C1 (configuration not stated),100% (inactive)
11,Fc1ccccc1/C=N/Nc1cc(N2CCCCC2)ncn1,108% (inactive)
12,CC1CCN(c2ccc([N+](=O)[O-])cc2C(N)=O)CC1,95% (inactive)
13,O=C(Nc1ccccc1)c1ccc2c(c1)OCCCO2,105% (inactive)
14,Cc1ccc(OCC(O)CN2CCN(CC(O)COc3ccc(C)cc3Cl)CC2)c(Cl)c1 (configuration not stated),134% (active)
15,Clc1cccc(N=C2NN=C(c3ccc4c(c3)OCCO4)CS2)c1,97% (inactive)
16,CN1/C(=C\C(=O)c2cccnc2Cl)C(C)(C)c2ccccc21,95% (inactive)
17,CCN(CC)S(=O)(=O)c1ccc(N2CCOCC2)c(NC(=O)C2CSC3(C)CCC(=O)N23)c1 (configuration not stated),100% (inactive)
18,COc1ccc(CN2CC[C@H]3C=CC[C@@H](C(=O)N4CCOCC4)[C@H]3C2=O)cc1OC,99% (inactive)
19,O=C(CN1CCN(S(=O)(=O)c2cc(Cl)ccc2Cl)CC1)c1ccc(O)c(O)c1,97% (inactive)
20,CN(Cc1ccccc1)C(=O)C(=O)c1cn(CC(=O)N2CCCC2)c2ccccc12,106% (inactive)
21,COc1cc2c(cc1OC)C(c1ccccc1Br)NC(=O)C2 (configuration not stated),103% (inactive)
22,Cc1noc(C)c1S(=O)(=O)Nc1ccc(C(=O)O)cc1,100% (inactive)
23,Cc1ccc(S(=O)(=O)/N=S(\C)C(C)C)cc1 (configuration not stated),2% [inhibitor] (active)

row,Compound,binding response (% of control)
1,Cc1cc(C)c(OCC(=O)N(Cc2cccs2)C2CCS(=O)(=O)C2)c(C)c1 (configuration not stated),101% (inactive)
2,O=C1CC2(CCCC2)Oc2ccc(Cl)cc21,109% (inactive)
3,COc1cc(C(=O)NCCOC(=O)c2cccc(N(C)C)c2)cc(OC)c1OC,96% (inactive)
4,O=S(=O)(Cc1nnnn1-c1ccccc1)c1ccccc1,108% (inactive)
5,Cc1cc(=O)[nH]c(SCc2cc(Cl)ccc2OC(F)F)n1,106% (inactive)
6,CN(C(=O)CC1C(=O)NCCN1Cc1ccc(F)cc1Cl)C1CCCCC1 (configuration not stated),101% (inactive)
7,COc1ccc(-c2[nH]ncc2CN(C)Cc2cccnc2)c(F)c1,102% (inactive)
8,COc1ccc(Nc2ncnc3sc(C)cc23)cc1,105% (inactive)
9,CCn1cc(CN2CCC(n3nccc3NC(=O)CCCc3ccccc3)CC2)c(C)n1,108% (inactive)
10,S=C(NCc1ccc(Cl)cc1)NC12CC3CC(CC(C3)C1)C2,160% (active)
11,CN(C)S(=O)(=O)c1ccc2oc(SCC(=O)Nc3ccccc3F)nc2c1,99% (inactive)
12,COCCCN1C(=O)c2ccc(C(=O)OCC(=O)NCc3ccccc3OC)cc2C1=O,101% (inactive)
13,O=C(Nc1ccc2ccccc2c1)Nc1ccc2snnc2c1,158% (active)
14,Cc1cccc(NC(=O)c2cc([N+](=O)[O-])ccc2N2CCN(C)CC2)c1,101% (inactive)
15,COc1cccc2sc(N(CCCN(C)C)C(=O)C(c3ccccc3)c3ccccc3)nc12,178% (active)
16,CCN(CC)CCN(C(=O)c1ccc(S(=O)(=O)N2CCOCC2)cc1)c1nc2cc3c(cc2s1)OCCO3,115% (inactive)
17,FC(F)(F)c1cccc(N/N=C/c2ccccc2)c1,143% (active)
18,CCN1CCN(CCCCOc2ccccc2F)CC1,98% (inactive)
19,O=C(CSc1ccc(-c2ccc(Br)cc2)nn1)NCC1CCCO1 (configuration not stated),107% (inactive)
20,O=C(NCCN1CCOCC1)c1ccc2c(c1)N(Cc1ccc(Cl)cc1)CCS2,104% (inactive)
21,Cc1cc(-c2csc(N)n2)c(C)n1-c1ccccc1,-9% (active)
22,Cc1cc(Br)ccc1NC(=S)NC1CCCC1,94% (inactive)
23,CC1CCC(NC(=O)c2ccc(N3CCCC3=O)cc2)CC1 (configuration not stated),105% (inactive)

row,Compound,binding response (% of control)
1,O=C1N[C@@H](Cc2ccccc2)C(=O)N2[C@@H]3N(S(=O)(=O)c4ccc(F)cc4)c4ccccc4[C@]3(Br)C[C@@H]12,98% (inactive)
2,C#CCOCCOCCOCCNc1nc(N2CCN(C(=O)[C@H](Cc3ccc(O)cc3)n3cc(C(N)CC(C)C)nn3)CC2)nc(N2CCN(C(=O)[C@H](CCC(=O)O)n3cc(C(N)[C@H](C)CC)nn3)CC2)n1 (some centres not stated),106% (inactive)
3,Cc1cccc(-c2ncc(CN3CCC(CO)(CCCc4ccccc4)CC3)cn2)c1,163% (active)
4,O=S(=O)(c1ccccc1)c1nc(Cc2ccccc2)oc1N1CCOCC1,102% (inactive)
5,CN(C)c1nc(Nc2ccc(Cl)c(Cl)c2)nc(N(C)C)n1,98% (inactive)
6,O=C(CNC(=O)OCc1ccccc1)NC1CCCCNC1=O (configuration not stated),100% (inactive)
7,CCOc1ccc(N/C=C/C(=O)c2ccccc2)cc1,109% (inactive)
8,CC(=O)c1ccc(S(=O)(=O)N(C)CCCC(=O)N(C)Cc2ccccc2F)cc1,105% (inactive)
9,Cc1ccc(NC(=O)COc2ccc(-n3ccnc3)cc2)cc1Cl,153% (active)
10,C[n+]1cc(-c2ccccc2)oc1-c1ccccc1,100% (inactive)
11,O=C1Nc2ccc(Br)cc2/C1=N/N=C/C1=C(N2CCOCC2)C(=C\c2ccccc2)/CC1,40% [inhibitor] (active)
12,Cc1ccc(-c2nc(CSCC(=O)NC3CCN(Cc4ccccc4)CC3)c(C)o2)cc1,107% (inactive)
13,O=C(Nc1ccc(C(=O)N2CCCCC2)cc1)c1cccc([N+](=O)[O-])c1,100% (inactive)
14,NS(=O)(=O)c1cccc(NC(=O)CN2CCCc3ccccc32)c1,99% (inactive)
15,COC(=O)CCCC1=CC2=CC(=O)C(C)(OC(=O)c3cccs3)C(=O)C2=CN1CC1CC1 (configuration not stated),87% (inactive)
16,CSc1nnc(NC(=O)c2nc(S(=O)(=O)Cc3ccc(C)cc3)ncc2Cl)s1,101% (inactive)
17,CCCCN1C(N)=NC[C@@H]1Cc1ccccc1,100% (inactive)
18,COc1cccc(Nc2ncccc2C(=O)O)c1,4% [inhibitor] (active)
19,Cc1ccc(-c2nn(-c3ccccc3)cc2CN(Cc2ccccc2)C(=O)CCC(=O)O)o1,97% (inactive)
20,CCCC1=Nc2cc(C(=O)NCCN3CCCC3)ccc2Sc2ccccc21,142% (active)
21,CC(=O)Nc1ccc(NC(=O)CS(=O)(=O)c2cn(CC(=O)N3CCCCC3)c3ccccc23)cc1,99% (inactive)
22,NC(N)=N/N=C/c1ccc(Cl)c([N+](=O)[O-])c1,109% (inactive)
23,COc1cc(-c2nnc(Cn3cc(C(F)(F)F)ccc3=O)o2)cc(OC)c1OC,3% [inhibitor] (active)
